Results on 20 compounds are retold here after PubChem BioAssay.

The list shows a part of the results. A number with no mark means an inactive call. Calls of active or inactive are those of the source.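 How the source made its calls, unless noted: active means mean activation across triplicate tests above the threshold derived from the earlier primary screen (cut at about 5.5% in these data); inactive means the rest.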

The test system of the first assay is Nuclear hormone receptor DAF-12 (Haemonchus contortus). Description: hcDAF-12 luciferase reporter activation, retest – cell-based, luminescence, HEK293, lit1-tk-luc, triplicate, confirmation (AID 743032).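 Further: 0% = DMSO only wells and 100% = 3 µM Δ7-dafachronic acid.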 The conditions noted are these: HEK293 hcDAF-12 lit1-tk-luc reporter, at 6.8 µM, stronger effect = higher value, % of Δ7-dafachronic acid response. For orientation: In a reporter assay the amount or activity of a reporter protein is the signal.
Consider `Cc1noc(C)c1/C=N/Nc1ccc2ccccc2n1`, for which the activation was 15.2% (active). Same read-out and setting: the figure for `CC(=O)Nc1cccc(-c2csc(Nc3cccc(C)n3)n2)c1` is 3.26%; for `Clc1ccc(Nc2nc(-c3cccs3)cs2)nc1` it is 13.6% (active); for `CCNc1nc(-c2cc3ccccc3o2)cs1` it is 8.18% (active). Still for that read-out and setting: to `COc1ccc2nc(SCc3ccccc3)nc(C)c2c1` belongs 5.65% (active). On the same count and under the same terms, the figure for `O=C(Nc1ccc2c(c1)CCC2)c1ccc(Br)s1` is 7.91% (active); for `Cc1ccc(NC(=O)c2csc3c2CCCC3)cc1` it is 6.25% (active); for `Cc1ccccc1Nc1nc(N)nc(CSc2ccccc2)n1` it is 8.23% (active).

For `COc1ccc(-c2csc(Cc3nc(O)cs3)n2)cc1`, the activation is 7.02% (active).

Turning to `c1ccc(Nc2nc(-c3ccncc3)cs2)nc1`, the activation was 8.34% (active).

For the compound `CCOc1ccc2nc(C(=O)N3CCCC(C)C3)sc2c1` (stereo not drawn), the activation is 4.22%. Same read-out and setting: to `Cc1cccc(NC(=O)Nc2ccc3c(c2)OCO3)n1` belongs 4.11%; to `COc1ccc(-n2nnnc2-c2nc3ccccc3s2)cc1`, 12.8% (active). Still for that read-out and setting: to `Cc1cc(C)c2nc(NC(=O)C3CCCO3)sc2c1` (stereo not drawn) belongs 6.1% (active).

Another assay relates to DAF-12 nuclear receptor (Heterodera glycines), GAL4-LBD fusion. The assay can be described thus: hgDAF-12 GAL4 fusion reporter activation, retest – cell-based, luminescence, HEK293, GAL4-LBD fusion, confirmation (AID 743050;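 active means mean activation over triplicate wells above the hit cutoff derived from the earlier primary screen, cut at about 11% in these data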;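 further: 0% = DMSO low control and 100% = 2 mM sodium butyrate high control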). Particulars: HEK293 GAL4-hgDAF12 luciferase reporter, agonist mode; at 6.8 µM; stronger effect = higher value; percent of butyrate response.
`O=C(NCCCn1ccnc1)c1cc(-c2ccccc2)on1`: the activation was 57.6% (active). The same measure, in the same setting: to `CCc1ccc(NC2Nc3cc(C)nn3S2)cc1` (stereo not drawn) belongs 18.8% (active); to `CC(=O)Nc1cccc(-c2csc(Nc3cccc(C)n3)n2)c1`, 19% (active). Same read-out and setting: the figure for `Clc1ccc(Nc2nc(-c3cccs3)cs2)nc1` is 13.1% (active); for `CN(C)c1ccnc2sc(C(=O)c3ccccc3)c(N)c12` it is 14.2% (active); for `NC(=O)Cc1ccc2sc(-c3ccccc3)nc2c1` it is 17.4% (active). As to `COc1ccc2nc(SCc3ccccc3)nc(C)c2c1`, the activation is 17.7% (active).

As to `O=C(Nc1ccc2c(c1)CCC2)c1ccc(Br)s1`, the activation is 24.6% (active). Still for that read-out and setting: the figure for `Cc1ccc(NC(=O)c2csc3c2CCCC3)cc1` is 17.6% (active); for `COc1ccc(C2Nc3ccccc3C(=O)N2c2ccc(Cl)cc2)cc1Cn1cc([N+](=O)[O-])cn1` (stereo not drawn) it is 10.6% (active).

As for `COc1ccc(-c2csc(-c3cccs3)n2)cc1OC`, the activation was 9.44%.

`Cc1ccccc1Nc1nc(N)nc(CSc2ccccc2)n1`: the activation is 17.7% (active). On the same count and under the same terms, the figure for `c1ccc(Nc2nc(-c3ccncc3)cs2)nc1` is 16.8% (active); for `Cc1cccc(NC(=O)Nc2ccc3c(c2)OCO3)n1` it is 18.4% (active).
